VLA-4 allo ag: allosterically activates the human VLA-4 integrin | Jurkat cells, LDV-FITC binding, flow cytometry | activation, % at 10 µM (by protocol) | P13612 | 24,000 tested, under 10 active;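 active = fluorescent ligand binding to cells raised by more than 40% of the manganese-induced maximum; inconclusive = compound's own fluorescence above 85% of the ligand control signal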;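 also: 0% = ligand binding without compound and 100% = manganese-stimulated maximal binding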
FPR binder: binds the human formylpeptide receptor FPR | P21462 | FPR-expressing cells, fluorescent ligand binding, flow cytometry | inhibition, % (test concentration not listed) | 0.74% of 24,000 active;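 also: 0% = buffer wells and 100% = receptor blocker peptide wells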
Target sequence (P21462 whole entry, looked up): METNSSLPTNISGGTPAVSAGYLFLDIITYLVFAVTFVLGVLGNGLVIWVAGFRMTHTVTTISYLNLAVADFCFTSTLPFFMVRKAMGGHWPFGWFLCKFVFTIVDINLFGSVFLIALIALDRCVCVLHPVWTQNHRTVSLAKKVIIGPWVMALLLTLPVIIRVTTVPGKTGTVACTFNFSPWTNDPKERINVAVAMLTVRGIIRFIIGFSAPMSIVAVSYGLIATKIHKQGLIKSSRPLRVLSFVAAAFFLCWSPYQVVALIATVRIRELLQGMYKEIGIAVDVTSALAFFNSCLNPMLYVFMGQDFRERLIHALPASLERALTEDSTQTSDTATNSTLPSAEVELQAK
FPRL1 binder: ligands of human FPRL1, also counter-screen for FPR ligands; FPRL1-expressing cells, fluorescent ligand binding inhibition, flow cytometry; inhibition, % (concentration not given with the values); 0.3% of 24,000 active; AID 441;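 also: 0% = buffer alone and 100% = receptor blocker peptide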
Autofluor Jurkat: autofluorescence counter-screen for VLA-4 integrin assays | Jurkat cells, compound autofluorescence, flow cytometry; stronger effect = higher value; 1 = vehicle-only cell background | 0.61% of 24,000 active | fluorescence ratio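 (tested at 10 µM compound in the well)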 | AID 576;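 active = fluorescence ratio above 2.44, which is 1 plus 3 SD of all ratios; inconclusive = signal too bright to measure linearly, ratio around 10 or more; inactive = fluorescence ratio below 2.44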;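 also: green fluorescence of cells measured with 488 nm excitation and 530 nm emission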
VLA-4 antagonist: inhibition of LDV-FITC ligand binding to human VLA-4 integrin; P13612; Jurkat cells, LDV-FITC binding with Mn2+, flow cytometry; 100% = Mn2+-driven binding gain fully reversed; inhibition, % at 10 µM (by protocol); 0.2% of 24,000 active; AID 529;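 active = inhibition above 50%; inconclusive = compound itself fluorescent, judged against control cell fluorescence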;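 also: 0% = Mn2+ stimulated cells lacking compound and 100% = ligand binding without Mn2+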
Proteasome disasm: blocks ATP-dependent breakdown of the yeast 26S proteasome; anti-FLAG beads, GFP-proteasome disassembly, flow cytometry; inhibition of disassembly, % (concentration not given with the values); 0.2% of 24,000 active; AID 751;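 active = inhibition of disassembly above about 33%, limit read from the data; inconclusive = likely self-fluorescent, control bead median signal at least 40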;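 also: plate controls were ATP control with full disassembly for no effect and ATP-gamma-S intact proteasomes for full effect; higher percent means more bead fluorescence retained so stronger block of disassembly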
* marks the source's active call; other numbers are inactive results; ? = inconclusive; nt = not tested or not shown; ! = not confirmed by another sample. A selection: hits, their analogues and other compounds. The true share with any hit is near 1.9%. Rule as the data show it, unless noted: active = inhibition above about 30%; inconclusive = no clear call, values can overlap the other calls; inactive = below that.

SMILES	VLA-4 allo ag	FPR binder	FPRL1 binder	Autofluor Jurkat	VLA-4 antagonist	Proteasome disasm
COCCCN1C(=O)C(=O)/C(=C(/O)c2ccccc2)C1c1ccc2c(c1)OCO2 (stereo unspecified)	nt	54*	0	nt	nt	nt
O=C1C(CCS(=O)c2ccccc2)C(=O)N(c2ccccc2)N1c1ccccc1 (stereo unspecified)	-42	34*	-7	0.98	58*	0
O=C(NCCN1CCCC1)c1ccc(CS(=O)(=O)c2c(Cl)cccc2Cl)o1	4	-2	-4	0.98	-12	1
CC(C)N=c1cc2n(-c3ccc(Cl)cc3)c3ccccc3nc-2cc1Nc1ccc(Cl)cc1	?	8	18	3.9*	?	-1
CCN(CC)CCN1C(=O)C(=O)/C(=C(/O)c2c(C)[nH]c(C(=O)OC)c2C)C1c1ccccc1 (stereo unspecified)	nt	30*	16	nt	nt	nt
CCC(C)(C(=O)NC1CCCCC1)N(Cc1ccco1)C(=O)c1ccc2c(c1)OCO2 (stereo unspecified)	-2	6	-1	0.96	-9	1
Cc1ccc2nc(NC(=O)C3CCCN(S(=O)(=O)c4cccc5nonc45)C3)sc2c1 (stereo unspecified)	?	-3	-3	3.1*	?	22
CC(C)C(NS(=O)(=O)c1cccc2nsnc12)C(=O)N1CCc2ccccc2C1 (stereo unspecified)	-3	0	-3	1.2	8	1
CCCC(=O)Nc1cc(-c2cn3cccnc3n2)ccc1OC	4	-1	47*	1.1	-18	-3
COc1ccccc1Oc1c(C)oc2c(CN3CCN(CCO)CC3)c(O)ccc2c1=O	nt	-6	1	nt	nt	nt
CC1CCCN(C(=O)Cn2c(-c3nonc3N)nc3ccccc32)C1 (stereo unspecified)	?	1	-2	3*	?	-3
Cc1ccc(/C(O)=C2\C(=O)C(=O)N(CC(C)O)C2c2cccc(F)c2)cc1 (stereo unspecified)	nt	-5	-2	nt	nt	nt
Cc1cccc(NC(=O)c2sc3nc(-c4ccc(F)cc4)cn3c2C)n1	?	-2	12	5.1*	?	75*
CCOCC(=O)Nc1ccc(-c2cn3cccnc3n2)cc1	5	2	2	0.97	17	2
Cc1nc2c(-c3ccc(F)cc3)c(C)nn2c(C)c1CCC(=O)NC(C)CCc1ccco1 (stereo unspecified)	-6	44*	-6	1.1	11	-1
O=C(CCCCCn1c(=O)[nH]c2ccsc2c1=O)N1CCN(C2CCCCC2)CC1	-2	-1	-3	0.99	9	-2
CCOCCOC(=O)C1=C(C)N(C)C(=O)NC1c1cc(Cl)c(O)c(OC)c1 (stereo unspecified)	1	1	-1	1.2	-14	0
CC(=O)NC(Cc1cc(C)ccc1C)C(=O)N1CCN(C(=O)Nc2ccc(C(C)=O)cc2)CC1 (stereo unspecified)	1	35*	7	1.1	-20	0
O=C(NCCCN1CCN(c2ccc(F)cc2)CC1)c1cccc(N2CCCC2=O)c1	-5	-2	31*	1.1	-2	-1
O=C(O)CCCNc1cc(N2CCC3(CC2)OCCO3)c2noc3c2c1C(=O)c1ccccc1-3	?	32*	73*	5.2*	?	-3
CCOC(=O)N1CCN(c2c(NCCCN(CC)Cc3ccccc3)c(=O)c2=O)CC1	4	5	-4	1	-23	-1
CCCCOc1cc(C(=O)NCCN(CC)CC)c2ccccc2n1	4	49*!	0	1	-2	-1
Cc1ccc(NC(=O)COS(=O)c2ccc(C)cc2)cc1 (stereo unspecified)	-2	-6	-7	1.1	-18	0
CCOC(=O)N1CCC(Nc2nc3ccccc3n3cnnc23)CC1	0	-3	-4	0.99	6	0
O=C(COC(=O)c1ccccc1Nc1cccc(C(F)(F)F)c1)NCc1ccco1	nt	-4	-5	nt	nt	nt
Cc1ccsc1C1C2=C(CCCC2=O)Nc2ncnn21 (stereo unspecified)	-1	9	-2	0.98	-26	-1
O=C(CN1CCN(Cc2ccc(Cl)cc2)C1=O)NCCN1CCCC1	?	3	1	0.8	?	49*

Assay outcomes as filed in PubChem.
